Compound activity: PubChem, National Center for Advancing Translational Sciences (NCATS)
FEN1 inhibitor: blocks human flap endonuclease 1. Recombinant FEN1 flap cleavage, fluorescence, 15 min. Potency, µM (doses to about 114 µM), for inactives: at the top dose activity change, negative = inhibition, actives largely listed as inhibitors. 0.35% of 390,000 active. AID 588795; also: % is scaled to controls: 0 for no effect and ±100 for the full control effect; nearly all actives have a fitted effect of over 65% in size
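FEN1 at 10 nM, compound pretreatment for 15 min (room temperature), 50 nM final substrate to initiate; endpoint reads at 0 and 15 min; DMSO-only plates used as vehicle background.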
POLK inh: inhibitors of human DNA polymerase kappa. Q9UBT6. 0.53% of 400,000 active. Potency, µM (doses to about 107 µM), for inactives: top-dose activity, negative = inhibition, most hits filed as inhibitors. purified Pol kappa, fluorescent DNA synthesis assay, 10 min; also: % is scaled to controls: 0 for no effect and ±100 for the full control effect
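Readout: fluorescence, taken kinetically at 0 and 10 min. Conditions: 10 nM Pol kappa, 15 min RT compound preincubation, 50 nM substrate final. Controls: enzyme-free buffer wells.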
Pol eta inh: inhibitors of human DNA polymerase eta; recombinant Pol eta, fluorescent DNA replication assay; Potency, µM (titrated, usually from 114 µM), for the others: at the highest dose activity change, negative = inhibition, hits mostly inhibitors; 1.2% of 390,000 active; also: % is scaled to controls: 0 for no effect and ±100 for the full control effect
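Pol eta at 10 nM preincubated with compounds 15 min at room temperature; reaction started with fluorescent substrate (50 nM final) and read kinetically at 0 and 10 min.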
WRN inhibitor: WRN helicase (human) inhibition; WRN helicase unwinding, fluorescent forked duplex, kinetic; 0.46% of 360,000 active; AID 651768; Potency, µM (highest dose often 114 µM), inactives show top-dose activity change, negative = inhibition, hits mostly inhibitors; also: % is scaled to controls: 0 for no effect and ±100 for the full control effect; nearly all actives have a fitted effect of over 55% in size
Target sequence (Q14191 whole entry, looked up): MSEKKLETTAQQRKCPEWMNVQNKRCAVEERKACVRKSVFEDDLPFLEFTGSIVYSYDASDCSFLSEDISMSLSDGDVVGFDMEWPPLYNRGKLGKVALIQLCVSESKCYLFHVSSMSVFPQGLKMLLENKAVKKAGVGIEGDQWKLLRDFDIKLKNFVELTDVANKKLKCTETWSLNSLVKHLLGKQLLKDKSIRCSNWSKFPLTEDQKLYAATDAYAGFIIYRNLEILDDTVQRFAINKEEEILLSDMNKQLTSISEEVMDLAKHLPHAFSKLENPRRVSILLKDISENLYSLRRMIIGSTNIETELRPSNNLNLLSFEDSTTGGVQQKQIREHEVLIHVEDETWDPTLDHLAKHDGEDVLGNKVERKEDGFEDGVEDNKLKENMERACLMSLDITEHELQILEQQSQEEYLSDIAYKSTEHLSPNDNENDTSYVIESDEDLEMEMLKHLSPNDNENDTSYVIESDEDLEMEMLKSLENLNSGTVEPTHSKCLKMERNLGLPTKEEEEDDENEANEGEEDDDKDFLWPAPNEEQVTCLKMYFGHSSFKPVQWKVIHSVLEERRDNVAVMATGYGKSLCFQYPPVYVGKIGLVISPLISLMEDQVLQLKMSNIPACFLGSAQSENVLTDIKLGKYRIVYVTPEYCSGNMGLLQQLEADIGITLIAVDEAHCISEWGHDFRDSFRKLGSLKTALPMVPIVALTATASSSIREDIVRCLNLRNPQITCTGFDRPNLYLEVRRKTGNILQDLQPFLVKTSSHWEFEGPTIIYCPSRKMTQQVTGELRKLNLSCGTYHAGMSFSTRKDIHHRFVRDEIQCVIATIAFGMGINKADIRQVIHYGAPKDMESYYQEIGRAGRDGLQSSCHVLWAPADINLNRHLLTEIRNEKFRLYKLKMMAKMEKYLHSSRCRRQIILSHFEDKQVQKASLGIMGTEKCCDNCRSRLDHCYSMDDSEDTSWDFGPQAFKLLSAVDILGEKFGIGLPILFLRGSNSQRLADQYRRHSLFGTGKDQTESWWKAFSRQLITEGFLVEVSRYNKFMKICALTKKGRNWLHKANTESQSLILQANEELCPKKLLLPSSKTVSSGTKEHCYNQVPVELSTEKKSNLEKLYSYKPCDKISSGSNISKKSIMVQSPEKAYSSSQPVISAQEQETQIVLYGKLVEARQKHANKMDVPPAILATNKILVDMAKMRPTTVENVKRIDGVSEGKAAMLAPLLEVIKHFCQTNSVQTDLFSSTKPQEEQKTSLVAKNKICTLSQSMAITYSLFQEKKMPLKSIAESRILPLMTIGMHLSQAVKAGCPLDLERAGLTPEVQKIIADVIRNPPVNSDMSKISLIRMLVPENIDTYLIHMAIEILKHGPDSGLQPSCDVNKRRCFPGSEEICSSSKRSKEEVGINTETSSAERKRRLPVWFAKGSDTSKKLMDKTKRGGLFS
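Kinetic fluorescence helicase assay: unwinding of a quenched forked DNA duplex (100 nM final) with 2 mM ATP final raises red fluorescence (525/598 nm). Compounds sat 15 min at room temperature with 20 nM WRN beforehand.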
POLB inh: blocks human DNA polymerase beta activity; P06746; Pol beta primer extension/strand displacement, fluorescence kinetic; Potency, µM (titrated, usually from 114 µM), for inactives: at the top dose activity change, negative = inhibition, actives largely listed as inhibitors; 1.3% of 340,000 active; also: % is scaled to controls: 0 for no effect and ±100 for the full control effect
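Kinetic readout of DNA synthesis with strand displacement by Pol beta. Compound and 10 nM enzyme sit 15 min at room temperature; 50 nM substrate starts the reaction, read immediately and at 10 min.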
POLI inh: inhibitors of human DNA polymerase iota | Q9UNA4 | Pol iota fluorescent replication assay, 10 min | Potency, µM (series often up to 115 µM), inactives show at the highest dose activity, negative = inhibition, most hits filed as inhibitors | 1% of 390,000 active | AID 588590
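Fluorescent replication assay read twice, at 0 min and 10 min after adding 50 nM (final) substrate. Enzyme (10 nM) and compounds were first incubated 15 min at room temperature; enzyme-free buffer wells were negative controls.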
Active calls of the source: *; i = inactive; u = inconclusive; x = no result shown; ! = not confirmed by another sample; [ ] = another dose, or the depositor's remark. Hits are enriched below; roughly 2.4% of the tested compounds scored in any of these assays. Calls follow the shape of the dose curve; as a rule, active = well fitted curve in the direction sought with a large enough effect; inconclusive = small, poorly fitted or top-dose-only effect, or another doubt; inactive = no such curve, though single readings can be large; an effect the other way counts as inactive or inconclusive. Potency is read from the fitted curve at half-maximal effect.

SMILES | FEN1 inhibitor | POLK inh | Pol eta inh | WRN inhibitor | POLB inh | POLI inh
O=C(CSc1nc(-c2ccccc2)nc2cc(=O)[nH]n12)Nc1ccccc1 | -9% | -9%[60.1 µM] | -2% | x | u | u
COc1ccc(C)cc1NC(=O)CSc1ccc(-c2ccco2)nn1 | 7% | u | u | -13%[11.6 µM] | -3% | 32µM*
COc1cc(/C=C2/SC(=S)N(CCC(=O)Nc3ccc(C(=O)O)cc3)C2=O)cc(OC)c1OC | -17% | -21% | 56µM* | 4%[11.6 µM] | 4% | -10%
CCC(=O)Oc1ccc(C/C(=N\O)c2ccc(O)cc2O)o1 | -19% | 28µM* | 79µM* | -16%[57.1 µM] | u | 20µM*
O=c1c2ccccc2ncn1Cc1ccc(Cl)c(Cl)c1 | -14% | 1% | -18% | 1% | 12% | 37%
N#Cc1ccc(-c2cccnc2)nc1SCC(=O)Nc1sc2c(c1C#N)CCC2 | -6% | 79µM* | 79µM* | -1%[11.6 µM] | u | 14µM*
O=c1oc2cc(O)ccc2c2oc3cc(O)ccc3c12 | 40µM* | u | u | u | 35µM* | u
COc1ccc(N(C(=O)Cc2cccs2)C2C=CS(=O)(=O)C2)cc1 (stereo unspecified) | 7% | -32% | u | u | 16µM* | u
Nn1c(-c2ccccc2)nc2ccccc2c1=O | 2% | 4% | -5% | 2% | 8% | 33%
O=C1NC(=O)/C(=C\c2ccc(Br)o2)S1 | u | 25µM* | 22µM* | -34% | 18µM* | u
CC1(C(=O)NCc2ccc(F)cc2)Oc2ccccc2NC1=O (stereo unspecified) | 0% | -8% | 5% | -29% | -24% | 2%
CCN(CCO)c1ncnc2c1sc1nc(C(C)C)c3c(c12)CC(C)(C)OC3 | 2% | -18% | -10% | -8% | 18% | u
COc1ccc(C(=O)c2ccc(O)cc2)c(O)c1O | x | 2.2µM* | x | x | x | x
Cc1cc(NC(=O)c2cc([N+](=O)[O-])cc([N+](=O)[O-])c2)no1 | -3% | 11% | 13% | -7% | 0% | 7%
Cc1ccc(C(=O)N/N=C\C2CC=CCC2)cc1[N+](=O)[O-] (stereo unspecified) | -2% | 1% | 89µM* | 9% | 29% | 29%
COc1cc2c(NC3CCN(C)CC3)nc(N3CCCN(C)CC3)nc2cc1OCCOCCN1CCCC1 | 20µM* | -16% | x | x | x | -16%
CC[C@H](C)[C@H](NC(=O)[C@H](CCC(=O)O)NC(=O)[C@H](CC(N)=O)NC(=O)[C@@H](N)[C@@H](C)O)C(=O)N[C@H](C(=O)N[C@@H](CCC(=O)O)C(=O)N[C@@H](CCC(=O)O)C(=O)N[C@@H](CCC(N)=O)C(=O)N[C@@H](Cc1ccc(O)cc1)C(=O)N[C@H](C(=O)N1CCC[C@H]1C(=O)N[C@@H](CCC(N)=O)C(=O)N[C@@H](CO)C(=O)N[C@@H](CC(C)C)C(=O)N[C@@H](C)C(=O)N[C@H](C(=O)N[C@@H](CC(C)C)C(=O)N[C@@H](CCC(=O)O)C(=O)N[C@@H](CO)C(=O)N[C@H](C(=O)N[C@@H](Cc1ccccc1)C(=O)N[C@@H](CCC(N)=O)C(=O)N[C@@H](CCC(=O)O)C(=O)N[C@@H](CC(C)C)C(=O)NCC(=O)N[C@@H](CCCCN)C(=O)N[C@@H](CC(C)C)C(=O)N[C@H](C(=O)NCC(=O)N1CCC[C@H]1C(=O)N[C@@H](CC(N)=O)C(=O)N[C@@H](CO)C(=O)N[C@@H](CCC(N)=O)C(=O)O)[C@@H](C)O)C(C)C)[C@@H](C)O)[C@@H](C)O)C(C)C | x | 20%[60.1 µM] | x | x | x | x
Cc1[nH][nH]c(=O)c1C(c1c(C)[nH][nH]c1=O)c1cn(Cc2ccc(Cl)c(Cl)c2)c2ccccc12 | -18% | -2% | u | -33%[57.1 µM] | 1% | 2.5µM*
O=C(Nc1ccc(S(=O)(=O)Nc2ncccn2)cc1)c1nn(Cc2ccccc2)c(=O)c2ccccc12 | -3% | -19% | 79µM* | -10% | u | u
COc1cc(C)c(C)cc1S(=O)(=O)Nc1cccc(-c2ccc(N3CCOCC3)nn2)c1 | -15% | -7%[60.1 µM] | -20% | x | 10% | 15%
COc1ccccc1NS(=O)(=O)c1cccc(-n2c(O)c(C=Nc3ccccc3C(=O)O)c3ccccc3c2=O)c1 | 79µM* | -42% | 20µM* | 50µM* | 56µM* | u
CC(=O)NC1=NC(=O)/C(=C/c2cc(C)n(-c3ccc(NC(C)=O)cc3)c2C)S1 | 2% | -18% | -3% | -22% | 10% | -8%
CC(=O)C1=C(O)C(=O)N(Cc2ccccc2)C1c1ccco1 (stereo unspecified) | -32% | -21% | 45µM* | -5%[57.1 µM] | u | u
CN(C(=O)Cc1ccccc1OC(=O)c1ccccc1)c1ccccc1I | -9% | -10% | x | x | x | 10%
Cc1cc(C(=O)Nc2ccc(Cl)cc2)c(C)n1-c1ccccc1 | -6% | -10% | -25% | -21% | 0% | 136%
